PubChem BioAssay AID1986 (Sanford-Burnham Center for Chemical Genomics, 2009)
In all, about 290,000 compounds went through this assay and about 890 (0.31%) were called active. Cut-off read from the data, not from the text of the source: active = inhibition mostly above about 52% (no sharp cut-off); inactive = mostly below about 76%. The full list was thinned out, with actives kept by preference.

Assay: inhibitors of HIV fusion peptide binding, primary screen, biochemical, uHTS, fluorescence dequenching (AID 1986)
Settings: cell-free peptide binding, 30 min, stronger effect = higher value
[1] = measured here: repeat confirmation average inhibition, at 18.6 µM

| Compound | inhibition (at 20 µM) | inhibition [1] [%] |
| --- | --- | --- |
| O=C(Nc1nnc(-c2cccc(F)c2)s1)Nc1ccccc1F | 0.6% (inactive) | – |
| CN(C)c1ncnc(N(C)C)c1[N+](=O)[O-] | -2.4% (inactive) | – |
| CCN(CC)CCCC(C)Nc1c2ccc(Cl)cc2nc2ccc(OC)cc12 (configuration not stated) | 62.2% (active) | – |
| CCOC(=O)c1ccc(NC(=S)NCC(O)c2ccccc2)cc1 (configuration not stated) | 8.7% (inactive) | – |
| COc1ccccc1-n1c(C)cc(/C=C2/C(=N)N3C(=NC2=O)SN=C3S(C)(=O)=O)c1C | 58.1% (inactive) | 36.2 |
| O=C(O)Cn1c2c(c3ccccc31)CCCC2 | -3.7% (inactive) | – |
| O=C(NN1C(=O)/C(=C/C=C/c2ccccc2)SC1=S)c1ccncc1 | 16.6% (inactive) | – |
| Cc1cc(C)c(C(=O)Nc2ccc(S(=O)(=O)Nc3onc(C)c3C)cc2)c(C)c1 | 0.9% (inactive) | – |
| Cc1ccc(OCc2cc(C(=O)N(C)CC3CCOCC3)no2)cc1C | -2% (inactive) | – |
| COc1ccc2c(CC(=O)Nc3ncc(C)s3)coc2c1 | 1.1% (inactive) | – |
| N#C/C(=C/c1ccc(N2CCOCC2)o1)C(=O)Nc1ccccc1 | 147% (inactive) | – |
| COc1cc(N2CCCC2)c(OC)cc1/C=C(/C#N)c1cccc(F)c1 | 57.2% (active) | – |
| O=C(OCCN1C(=O)c2cccc3c(N4CCOCC4)ccc(c23)C1=O)c1cc(Cl)cc(Cl)c1 | 88.8% (active) | – |
| Cc1ccc(/C=C/S(=O)(=O)NCC(=O)O)cc1 | 4.8% (inactive) | – |
| CCS(=O)(=O)C1=NN2C(=N)/C(=C\c3ccc(OC(=O)c4ccco4)cc3)C(=O)N=C2S1 | 39.2% (inactive) | – |
| Oc1c(C(Nc2ccccn2)c2cccnc2)cc(Cl)c2cccnc12 (configuration not stated) | -3.6% (inactive) | – |
| Cc1ccc(/C=C/C2=Cc3c(sc(NC(=O)CSc4n[nH]c(N)n4)c3C#N)C(C)(C)C2)o1 | 149% (inactive) | – |
| CCS(=O)(=O)c1ccc2oc(Nc3cc(Cl)ccc3OC)nc2c1 | -1% (inactive) | – |
| COc1ccccc1NC(=O)N(Cc1cc2cc(OC)c(OC)cc2[nH]c1=O)CC1CCCO1 (configuration not stated) | -1.5% (inactive) | – |
| COc1cc2c(cc1OC)-c1cc3ccc4c(c3c[n+]1CC2)OCO4 | 120% (active) | 70.7 |
| CSc1nc(-c2ccc(C)cc2)[nH]c1S(=O)(=O)c1ccccc1 | -0.2% (inactive) | – |
| COc1ccc(-n2c(C)cc(/C=C3\SC(=S)N(Cc4ccco4)C3=O)c2C)cc1 | 38.3% (inactive) | – |
| O=C(N/N=C/c1cc(Br)cc(Br)c1O)c1cccc(S(=O)(=O)N2CCOCC2)c1 | 80.2% (active) | 53.2 |
| CCOc1cc(/C=N/NC(=O)Cc2ccc(C(F)(F)F)cc2[N+](=O)[O-])c(Br)cc1OC | 0.7% (inactive) | – |
| COc1ccc(/C=C2\OC(=S)N(C)C2=O)cc1 | -1.3% (inactive) | – |
| O=C(NCC1CCCO1)Nc1cc(Cl)cc(Cl)c1 (configuration not stated) | 0.7% (inactive) | – |
| O=C1CCC(C(=O)Nc2cc(C(F)(F)F)ccc2-n2cncn2)=NN1 | -0.2% (inactive) | – |
| Cc1c(NC(=O)c2ccc3c(c2)C(=O)N(Cc2ccco2)C3=O)cccc1C(=O)O | 6.1% (inactive) | – |
| COc1cc(/C=C2\C(=O)ON=C2c2ccccc2)cc(OC)c1OC | 1.4% (inactive) | – |
